# Only some compounds are listed: those with a hit (about 6% of all), similar ones and a draw of the others.
# BCR signal inh: inhibitors of chronic active B-cell receptor signaling. 340,000 tested, 0.05% active. Potency, µM (top dose mostly 46.1 µM), inactives show top-dose activity change, negative = inhibition, usual class: inhibitors. ABC-DLBCL IkBa-CBG/CBR reporter, luminescence ratio, 4 h; active = well fitted inhibition curve with a large enough effect in the signal ratio, with a control signal flat, not every such curve was filed as active; inconclusive = small, poorly fitted or top-dose-only effect, or effect the other way, or a change in a side signal; the % refers to the signal ratio;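 note: potency is the fitted concentration of half-maximal effect; plate controls were basal doxycycline-induced cells for no effect and cells given 10 µM MG132 for full effect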
#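 TMD8 human ABC-DLBCL cells with doxycycline-inducible IκBα–green luciferase fusion and unfused red luciferase, in 0.5% FBS medium; compounds up to 46 uM, 4 h at 37C. Green/red luminescence ratio, filter-overlap corrected, fitted to concentration-response curves.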
# D1 potentiator: enhances dopamine response at the human D1 receptor. P21728. HEK293 TREx D1 cells, calcium flux, dopamine EC20 potentiation. potentiation, % at 10 µM. 360,000 tested, 0.036% active. AID 504651; in the data active = potentiation above about 30%; note: 0% is about no effect
# D3 antag: antagonists of human D3 dopamine receptor; P35462; D3R cells, DiscoveRx beta-arrestin luminescence, antagonist mode; hits give low values; max response, negative = inhibition, %; 360,000 tested, 2.5% active; AID 652054; in the data active = max response below about -50%; inconclusive = no clear call, values can overlap the other calls; note: % is set by controls: 0 for no effect and ±100 for the full control effect
# Target sequence (P35462 whole entry, looked up): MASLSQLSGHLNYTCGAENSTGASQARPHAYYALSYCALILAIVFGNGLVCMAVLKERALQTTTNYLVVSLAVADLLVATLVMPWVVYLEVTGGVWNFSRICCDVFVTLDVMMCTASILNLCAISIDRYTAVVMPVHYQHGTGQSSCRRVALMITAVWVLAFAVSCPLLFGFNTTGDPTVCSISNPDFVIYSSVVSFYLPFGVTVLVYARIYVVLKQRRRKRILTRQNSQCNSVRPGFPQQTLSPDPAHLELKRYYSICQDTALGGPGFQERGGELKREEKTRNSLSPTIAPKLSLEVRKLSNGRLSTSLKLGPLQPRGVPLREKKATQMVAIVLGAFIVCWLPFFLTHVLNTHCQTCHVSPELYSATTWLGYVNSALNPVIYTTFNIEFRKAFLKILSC
#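 Cells plated overnight at 1500 cells/well, then exposed to library compounds with dopamine controls for 90 minutes at 37 degrees C. DiscoveRx reagent added for 30–60 minutes at room temperature; luminescence read, quantitative HTS format.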
# D1 agonist: agonists of human D1 dopamine receptor | P21728 | activation, % at 2 µM | AID 504660 | HEK293 T-REx D1 cells, calcium flux, agonist mode | 360,000 tested, 1% active; in the data active = activation above about 30%; note: 0% is about no effect
#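 Inducible HEK293 T-REx D1 cells, force-coupled to calcium signalling, were plated at 4000 cells/well with tetracycline and held overnight at 30 C. After no-wash calcium dye loading, compound-evoked calcium rise over 180 s flagged agonists.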
# D3 ag: D3 dopamine receptor (human) agonism. P35462. D3R DiscoveRx beta-arrestin cells, luminescence, 90 min. max activation, %. 410,000 tested, 0.58% active; in the data active = max activation above about 30%; note: 0% is about no effect
#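 Agonist-mode cell screen: cells plated at 1500/well and incubated overnight at 37 °C, then exposed to library compounds for 90 min at 37 °C. Detection reagent was added for 30–60 min at room temperature, and luminescence was read.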
# D1 antag: antagonists of human D1 dopamine receptor. activity change, negative = inhibition, % at 10 µM. HEK293 TREx D1 cells, calcium flux, dopamine EC80; hits give low values. P21728. 360,000 tested, 3.2% active; in the data active = activity change below about -30%; note: % is set by controls: 0 for no effect and ±100 for the full control effect
#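 HEK293 T-REx cells expressing inducible, force-coupled D1 receptor; no-wash Ca dye, 30–90 min RT. Cmpd → 180 s read at 1 Hz → EC80 DA → 180 s read.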
# * = called active by the depositor; ? = inconclusive; . = no result shown.
SMILES,BCR signal inh,D1 potentiator,D3 antag,D1 agonist,D3 ag,D1 antag
COc1ccc(NC(=O)C2Cc3c(-c4cccc(NC(C)=O)c4)ccnc3O2)cc1 (stereo not given),.,.,-57.7*,.,-6.8,.
O=CNC1CCCc2c1[nH]c1ccc(Cl)cc21 (stereo not given),?,-2.3,6.5,1.8,2.4,-37.2*
CCCn1c2ccccc2c2cnn(CC(=O)NCc3ccccc3Cl)c(=O)c21,.,3.0,.,1.5,-11.8,-2.5
O=C(C[n+]1cc(-c2ccc(Cl)cc2)n2c1CCCCC2)c1ccccc1,?,-4.9,-62.6*,0.4,-30.4,-2.4
O=C(O)Cc1ccc(NC(=O)Nc2cccc(Cl)c2)cc1,?,-5.0,17.0,-0.4,0.3,-50.7*
Cc1cc(C)cc(NS(=O)(=O)c2ccc(NC(=S)NC(=O)c3cccs3)cc2)c1,5.1%,-6.0,-84.0*,7.3,-18.3,-28.8
Cc1nc([N+](=O)[O-])c(Br)n1CC(=O)c1ccc(F)cc1,?,-4.5,?,12.6,-1.0,-9.8
CCC(CC)NC(=O)Nc1ccc(F)c(Cl)c1,1.0%,-5.5,-19.9,29.5,-2.4,-45.9*
O=c1cc(-c2ccccc2)n(S(=O)(=O)c2ccc3ccccc3c2)o1,.,.,-77.0*,.,-4.7,.
COc1ccc(S(=O)(=O)N2CCC(C(=O)NCc3ccncc3)CC2)cc1Cl,3.8%,-2.5,-5.9,0.4,-2.1,-10.2
COc1ccc(Cl)cc1Nc1ncnc2c1c(-c1ccccc1)cn2-c1ccccc1,-0.3%,-2.1,.,-1.1,-6.6,-58.1*
CCOC(=O)c1cc(C#N)c(N2CCCC2)nc1-c1ccccc1,7.8%,-2.6,0.0,4.0,5.0,5.5
CCOc1cccc(/C(O)=C2/C(=O)C(=O)N(Cc3cccnc3)C2c2ccco2)c1 (stereo not given),-21.1%,-0.8,-5.3,1.4,-1.3,3.2
COC(=O)c1c(C)c(OC(=O)c2c(C)cc(O)c(C=O)c2O)cc(C)c1O,.,.,-8.2,.,4.9,.
O=C(Nc1ccc(S(=O)(=O)Nc2ccccc2)cc1)N1CCCC1,.,-1.9,.,1.7,-11.8,2.3
CCCc1nc2ccccc2n2c(-c3ccc(C)cc3)c3c(=O)n(C)c(=O)n(C)c3c12,.,-2.2,.,1.9,-8.7,13.2
CNC(=O)C[C@@H]1C(=O)N(C2CCCCC2)CC1(C)C,.,.,-23.0,.,-9.4,.
Cc1cc(NC(=O)C2CCN(C(=O)c3ccco3)CC2)ccc1Br,?,-5.4,-16.7,8.6,-21.2,-36.6*
CCOC(=O)[C@]12CCC=C1N(Cc1ccc(Cl)cc1Cl)C(=O)[C@H](CC(=O)NCc1ccccc1)C2,.,.,7.1,.,-1.7,.
CCN(CC)CC(=O)N1c2ccccc2Sc2ccc(Cl)cc21,-0.8%,-4.5,?,1.9,-7.8,19.3
CNNC(=S)Nc1cccc(C(F)(F)F)c1,?,-1.1,-0.3,-0.1,0.2,2.9
COc1ccc(CNc2ncnc3c2nc2n3CCCC2)cc1,.,-0.8,.,-1.4,-1.4,-19.9
Cc1ccccc1NS(=O)(=O)c1ccc(C2CNC(=O)C2)cc1 (stereo not given),?,0.6,-103.9*,4.9,-4.4,2.6
CCCNC(=O)C1(C)CCN(C(=O)c2cc(C(C)(C)C)nn2C)C1 (stereo not given),.,.,-20.1,.,-7.4,.
CCOc1ccccc1N(CC)C(=O)Cn1ncc2c1-c1ccccc1OC2,.,0.1,.,0.1,1.4,12.0
SMILES,BCR signal inh,D1 potentiator,D3 antag,D1 agonist,D3 ag,D1 antag
COc1ccc(C)cc1Nc1n[n+](-c2ccccc2)c(-c2cc(OC)c(OC)cc2Br)s1,-18.4%,-4.5,0.0,3.8,-40.2,4.8
COc1cc(C2C(C#N)=C(N)Oc3cc(N(C)C)ccc32)cc2c1OCO2 (stereo not given),?,-1.4,-17.9,45.3*,-12.9,10.2
CC(=O)Oc1ccc(-c2cc3ccc(OC(C)=O)cc3oc2=O)cc1,.,.,4.9,.,6.0,.
CCCCCC(=O)N1C[C@@H](O)[C@H](n2cc(COC(=O)c3ccccc3)nn2)C[C@@H]1c1ccc(OC)cc1,.,.,17.3,.,4.1,.
CCCC[C@@H]1CNC(=O)C(=O)N1CCCc1cc(OC)c(OC)c(OC)c1,-1.1%,-2.2,31.7,2.3,30.5*,-4.9
COc1ccc(NC(=O)c2nc(S(=O)(=O)Cc3ccc(C)cc3)ncc2Cl)cc1,.,-3.4,.,1.0,-25.2,-37.9*
C=CC(O)(C#CCN(CC)CC)c1ccccc1 (stereo not given),?,-2.1,-13.9,4.3,-10.3,-4.0
O=C(Nc1ccc([N+](=O)[O-])cc1)Nc1ccc2c(c1)OCCO2,?,-14.1,?,38.5*,-4.1,-40.9*
Cc1cc2c(cc1S(=O)(=O)N(C)CC(=O)Nc1ccc(C#N)cc1)OCC(=O)N2,-4.2%,-4.8,.,2.2,9.4,-54.9*
CCN(CC)CC#CCC(O)(c1ccccc1)c1ccc(Br)cc1 (stereo not given),?,-3.6,-24.3,32.2*,-8.6,-39.7*
CCOc1cc2[nH]c(=S)n(C3CCN(Cc4ccccc4)CC3)c(=O)c2cc1OCC,0.6%,-2.6,1.3,1.8,-5.0,6.5
O=C(NCCCn1ccnc1)c1ccc2ccccc2c1,3.7%,-6.7,9.5,2.8,-2.7,-37.0*
COC(=O)c1cc(NC(=O)CSc2ncn[nH]2)ccc1Cl,?,-3.6,8.2,1.2,7.0,-44.0*
O=C(O)c1ccc(Sc2ccccn2)c([N+](=O)[O-])c1,5.0%,3.1,3.2,2.2,2.5,-4.4
CCc1ccc2nc(N(Cc3cccnc3)C(=O)c3cccs3)sc2c1,?,-1.2,.,23.2,-8.9,.
Cc1onc(-c2ccccc2)c1C(=O)N1CCCCCC1,-2.8%,7.0,4.6,1.8,2.2,14.3
CCCCCn1c(=N)c(S(=O)(=O)c2ccccc2)cc2c(=O)n3ccccc3nc21,.,-0.1,.,1.2,-5.0,-61.6*
COc1ccc(OCC(=O)Nc2ccc(S(=O)(=O)N3CCN(C)CC3)cc2)cc1,10.8%,-6.4,8.3,7.7,4.8,-38.6*

# Screens as filed in PubChem.
